Measured values published in PubChem BioAssay (NCATS).
Unmarked numbers belong to inactive results. Calls follow the shape of the dose curve; as a rule, active = well fitted inhibition curve with a large enough effect; inconclusive = small, poorly fitted or top-dose-only effect; inactive = no such curve, though single readings can be large or run the other way. Records with an inconclusive call do not appear.

experiment: qHTS assay for measurement of the activity of small molecule inhibitors on Zika virus induced Caspase-3 activity in human iPSC derived neural progenitor cells (hNPCs) (AID 1224857); details: hNPCs ZIKV-induced caspase-3/7, Caspase-Glo luminescence, 6 h; series mostly up to 45.7 µM; activity change, negative = inhibition: at the top concentration; also: % of control where 0% means no effect; nearly all actives have a fitted effect of over 65% in size
Method in brief: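 hNPCs seeded 350 cells/well, cultured 16–20 h; compounds added 1 h before ZIKV (2 FFU/cell), 37 C 6 h. Caspase-Glo 3/7 luminescence after 30 min RT; % inhibition from induction scaled to uninfected (0%) and infected (100%) wells.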

Row | SMILES | activity change, negative = inhibition
1 | CC(N)Cc1c[nH]c2ccc(O)cc12 (stereo not given) | -10.1%
2 | CC(C)CC(NP(=O)(O)O[C@@H]1O[C@@H](C)[C@H](O)[C@@H](O)[C@H]1O)C(=O)NC(Cc1c[nH]c2ccccc12)C(=O)O (stereo not given in full) | 49.6%
3 | COc1ccc2[nH]c3c(c2c1)CCNC3 | 17.1%
4 | Nc1ncnc2c1ncn2[C@@H]1O[C@H](COP(=O)(O)CP(=O)(O)OP(=O)(O)O)C(O)[C@H]1O (stereo not given in full) | -3.15%
5 | CCCN1CC[C@@H]2c3cc(O)ccc3CC[C@@H]21 | -1.44%
6 | C[C@]12Cc3cn4c(nc3C=C1CCC1C2CC[C@@]2(C)[C@H]1CC[C@@]2(O)C#N)nc1ccccc14 (stereo not given in full) | -3.28%
7 | Nc1cc2c(ncn2CCOCP(=O)(O)O)c(=O)[nH]1 | 17.9%
8 | COc1ccc2c(c1)C13CCCCC1C(C2)N(C)CC3 (stereo not given) | -1.8%
9 | NCC(O)c1cc(O)c(O)cc1F (stereo not given) | 4.59%
10 | N[C@@H](Cn1oc(=O)[nH]c1=O)C(=O)O | 5.51%
11 | CC(C)(O)[C@@H]1[C@H]2OC(=O)[C@@H]1[C@]1(O)C[C@H]3O[C@]34C(=O)O[C@H]2[C@]14C (tested in a mixture with another compound) | 5.55%
12 | NCCc1ccc(S(=O)(=O)F)cc1 | -11.7%
13 | CCN(CC)c1ncnc2c1ncn2[C@@H]1O[C@H](COP(=O)(O)OP(=O)(O)C(Br)(Br)P(=O)(O)O)[C@@H](O)[C@H]1O | -4.9%
14 | [Cl-].[Cl][Pt].[NH2-].[NH2-].c1ccncc1 | -18.8%
15 | CC(=O)NBr | -6.32%
16 | CN1CCC[C@@H]1Cc1c[nH]c2ccc(Nc3ncccc3[N+](=O)[O-])cc12 | -2.57%
17 | CP(=O)(O)C1=CCNCC1 | 0.221%
18 | CCCN(CCC)[C@@H]1CCc2cccc(O)c2C1 | 15.7%
19 | CC(C)(C)OC(=O)NC1[C@H]2CNC[C@@H]12 (stereo not given in full) | 4.68%

experiment: qHTS assay for measurement of the activity of small molecule inhibitors on Zika virus induced Caspase-3 activity in human astrocytoma cells (AID 1224859); details: SNB-19 ZIKV-induced caspase-3/7, luminescence, 6 h; series mostly up to 45.7 µM; activity change, negative = inhibition: at the top concentration;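 also: plate controls were ZIKV-infected untreated cells for no effect and uninfected cells for full effect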
Method in brief: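 Luminescence read-out (Caspase-Glo 3/7, 30 min RT) of caspase activity in SNB-19 cells infected 6 h with ZIKV, 2 FFU/cell, after 1 h compound pretreatment; % inhibition from induction normalised to uninfected (0%) and infected (100%) wells.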

Row | SMILES | activity change, negative = inhibition
20 | COc1ccc2[nH]cc(CCN)c2c1 | -10.6%
21 | CCCN(CCC)CCc1ccc(O)c(O)c1 | -17.5%
22 | NC(=O)c1cc(N2CC2)c([N+](=O)[O-])cc1[N+](=O)[O-] | -4.54%
23 | CC1(C(=O)O)C2CCC(O2)C1(C)C(=O)O (stereo not given) | 13.5%
24 | CCOC(=O)c1ncn2c1[C@@H]1CCCN1C(=O)c1cc(OC)ccc1-2 | -1.68%
25 | CNc1ccc2oc(C[C@H]3O[C@@]4(CC[C@H]3C)O[C@H]([C@H](C)C(=O)c3ccc[nH]3)[C@H](C)C[C@H]4C)nc2c1C(=O)O | 21.5%
26 | OC1CCCCC1N1CCC(c2ccccc2)CC1 (stereo not given) | -15.2%
27 | CCCN(CCC)C1Cc2cc(OC)c(OC)cc2C1 | 8.94%
28 | N=C(N)c1ccc(CS(=O)(=O)F)cc1 | 16.7%
29 | Clc1cc(I)cc(Cl)c1NC1=NCCN1 | -2.7%
30 | CC(N)Cc1c[nH]c2ccc(O)cc12 (stereo not given) | 1.91%
31 | COc1ccc2[nH]c3c(c2c1)CCNC3 | -3.97%
32 | CCCN1CC[C@@H]2c3cc(O)ccc3CC[C@@H]21 | 9.64%
33 | C[C@]12Cc3cn4c(nc3C=C1CCC1C2CC[C@@]2(C)[C@H]1CC[C@@]2(O)C#N)nc1ccccc14 (stereo not given in full) | 5.87%
34 | COc1ccc2c(c1)C13CCCCC1C(C2)N(C)CC3 (stereo not given) | -2.72%
35 | NCC(O)c1cc(O)c(O)cc1F (stereo not given) | 1.24%
36 | N[C@@H](Cn1oc(=O)[nH]c1=O)C(=O)O | 7.23%
37 | NCCc1ccc(S(=O)(=O)F)cc1 | 1.97%
38 | CC(=O)NBr | 3.79%
39 | CP(=O)(O)C1=CCNCC1 | -10.8%
40 | CCCN(CCC)[C@@H]1CCc2cccc(O)c2C1 | -8.69%
